The record followed here is PubChem BioAssay AID1578 (Sanford-Burnham Center for Chemical Genomics, 2009).

A word on the inhibition: it is the drop in the measured response relative to a control, in per cent.

The structures appear in SMILES notation. Values joined by “and” are separate entries in the source; they are usually repeats but may differ in a detail not shown here. Equal values may be shown once. Hit rate of the full screen: of about 290,000 compounds, about 3,000 (1%) were called active. The sample holds actives, similar compounds and a random draw of the others, so the mix is not that of the screen. Rule as the data show it: active = inhibition mostly above about 36% (no sharp cut-off); inactive = mostly below about 34%.

The assay is described as follows: NOD1 signaling inhibitors, primary screen, cell-based, luminescence, uHTS (AID 1578).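 Also: HEK-293T reporter cells stimulated with the NOD1 agonist gamma-tri-DAP.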 Conditions: NOD1-driven NF-kB luciferase reporter cells, at 4 µM, stronger effect = higher value. In general terms: Reporter assays use an easily measured gene product as a stand-in for the process of interest.
For the molecule `CCCCCn1c(=O)c(C(=O)Nc2nc(CC(=O)OCC)cs2)c(O)c2ccccc21`, the inhibition is -28.8% (inactive).

Regarding `O=C1NC(=S)NC(=O)C1=Cc1cccc2cc3ccccc3cc12`, the inhibition was 59.4% (active).

For `O=C(CN1CC=C(c2ccccc2)CC1)Nc1c(Cl)cccc1Cl`, the inhibition is 30.6% (inactive).

Turning to `O=C(/C=C/c1ccc2c(c1)OCO2)c1c(O)n(CCC2=CCCCC2)c(=O)[nH]c1=O`, the inhibition is 34.4% (inactive).

As for `CCC1(OC(=O)CN)C(=O)OCc2c1cc1n(c2=O)Cc2cc3ccccc3nc2-1` (configuration not stated), the inhibition is 71.2% (active).

Turning to `Cc1ccc2cc(C=C(C#N)C#N)c(Cl)nc2c1`, the inhibition was 72.2% (active).

`Cc1c(-c2cccc(Cl)c2)nc2ccccc2c1C(=O)N1CCC2(CC1)OCCO2`: the inhibition was -11.2% (inactive).

As for `CN[C@H]1C[C@H]2O[C@@](C)([C@H]1OC)n1c3ccccc3c3c4c(c5c6ccccc6n2c5c31)C(=O)NC4`, the inhibition was 1.7% (inactive).

Regarding `COCCCN=Cc1c(O)[nH]c(=S)[nH]c1=O`, the inhibition is -7.3% (inactive).

Regarding `CN1C(=O)/C(=C/C=C/c2ccco2)C(=O)NC1=S`, the inhibition is -4.7% (inactive).

Regarding `CCCCC(CC)COCCCN=Cc1c(O)[nH]c(=S)[nH]c1=O` (configuration not stated), the inhibition was 34.9% (active).

As for `COc1cc(C=C2C(=O)NC(=O)NC2=O)ccc1OCc1ccc([N+](=O)[O-])cc1`, the inhibition was -52% (inactive).

Take `CCCCCn1c(=O)c(C(=O)Nc2ccccc2)c(O)c2ccccc21`: the inhibition was -20.5% (inactive).

With `O=C1NC(=O)C(=Cc2ccc(Sc3ccccc3)o2)C(=O)N1`, the inhibition is 1.7% (inactive).

For `C=CCn1c(O)c(C(CC)=NCc2cc(OC)cc(OC)c2)c(=O)[nH]c1=O`, the inhibition is 0.2% (inactive).

As to `COc1ccc(/C=C/C(=O)c2c(O)n(CCC3=CCCCC3)c(=O)[nH]c2=O)cc1`, the inhibition was 79.8% (active).

For `COC(=O)C1CN(C#N)N(c2ccc(Cl)cc2)C12c1ccccc1-c1ccccc12` (configuration not stated), the inhibition is -10.3% (inactive).

In the case of `Cc1ccc(-c2cc(-c3ccc(C)cc3)[n+](C)o2)cc1`, the inhibition is 26.6% (inactive).

With `CCN(CC)CCN=Cc1c(O)n(Cc2ccco2)c(=O)[nH]c1=O`, the inhibition was -5.5% (inactive).

For the molecule `CC(C)CN1CCN(Cc2ccc(C(F)(F)F)cc2)CC1CCO` (configuration not stated), the inhibition was -10.4% (inactive).

For the molecule `CCOc1cc2c(cc1OCC)-n1cccc1C(c1ccccc1OC)NC2` (configuration not stated), the inhibition is 4.7% (inactive).

With `CC(C)n1c(O)c(C2c3cc(Cl)ccc3Oc3[nH]c(=O)n(C(C)C)c(=O)c32)c(=O)[nH]c1=O` (configuration not stated), the inhibition was 61.3% (active).

For the molecule `Cc1nc2cc(C(F)(F)F)ccc2n1C1CCN(Cc2nnnn2Cc2ccc3c(c2)OCO3)CC1`, the inhibition is 62.6% (active).

As to `CN(Cc1ccccc1)Cc1ccccc1OC(=O)N(C)C`, the inhibition is 2.4% (inactive).

Take `Cc1cc(C)n2nc(C)[n+](C)c2n1`: the inhibition is -17.4% (inactive).

With `CCOC(=O)CNC(=O)CNC(=O)C(Cc1ccc(N(CCCl)CCCl)cc1)NC(C)=O` (configuration not stated), the inhibition is -43.1% (inactive).

For `Cc1c(C=O)c2ccccc2n1Cc1ccccc1F`, the inhibition was 5% (inactive).

Turning to `CN(CCCCC(=O)/C=N/O)Cc1ccccc1` (tested in a mixture with another compound), the inhibition is -7.6% (inactive).

Take `COc1cccc([C@@]2(O)CCCC[C@@H]2CN(C)C)c1`: the inhibition is -1.9% (inactive) and 1.4% (inactive).

As for `CCCCN1C(=O)/C(=C/C=C/c2ccco2)C(=O)NC1=S`, the inhibition is -32.6% (inactive).

For the molecule `Cn1cc(/C=C2\C(=O)NC(=O)N(c3ccccc3)C2=O)c2ccccc21`, the inhibition is -3.2% (inactive).

On to `Cc1ccc(OCC(=O)N2CCN(C3CCC(c4ccccc4)CC3)CC2)cc1` (configuration not stated), for which the inhibition is -32.4% (inactive).

For `CCN(CC)CCCN=Cc1c(O)n(CCc2ccc(F)cc2)c(=O)[nH]c1=O`, the inhibition was 19.7% (inactive).

For `CCCCCn1c(=O)c(C(=O)NCc2ccncc2)c(O)c2ccccc21`, the inhibition is 21.6% (inactive).

On to `Cc1cccc(N2CCN(CCc3ccccc3)CC2)c1C`, for which the inhibition was 11.9% (inactive).

Consider `CCOC(=O)C1=C(N)OC2=C(C(=O)CCC2)C12C(=O)N(C)c1ccccc12` (configuration not stated), for which the inhibition is -7.5% (inactive).

As for `CCn1c(O)c(/C=N/NC(=O)c2ccncc2)c(=O)[nH]c1=S`, the inhibition is 2.7% (inactive).

Turning to `Cc1ccsc1C(=O)C1CCCN(Cc2cc3ccccc3o2)C1` (configuration not stated), the inhibition is 75.6% (active).

With `O=C1NC(c2cccnc2)Nc2sc3c(c21)CCCC3` (configuration not stated), the inhibition is -24.5% (inactive).

For `CN(C)c1ccc(C=C(C#N)C#N)cc1`, the inhibition was -35.8% (inactive).

In the case of `CCCCn1c(O)c(/C=C2/C=CC=N2)c(=O)[nH]c1=O`, the inhibition is -7.3% (inactive).

As to `O=C(CSC1c2ccccc2-c2ccccc21)N/N=C/c1ccccc1`, the inhibition is 14.7% (inactive).

`Cc1c(N=Nc2c(O)[nH]c(=S)[nH]c2=O)c(=O)n(-c2ccccc2)n1C`: the inhibition was 12.7% (inactive).

Consider `COC(=O)c1ccc(NC(=O)CSc2nc3ccc(N4C(=O)C5C6C=CC(C6)C5C4=O)cc3s2)cc1` (configuration not stated), for which the inhibition was 104% (active).

Turning to `Cc1cc(=O)oc2cc(OCC(=O)N3CCC(C(=O)O)(c4ccccc4)CC3)ccc12`, the inhibition was -7.5% (inactive).

Regarding `CC#CP(=O)(OC)C(O)(CF)c1ccccc1` (configuration not stated), the inhibition was -41.2% (inactive).

Consider `CCOc1ccc(-n2c(O)c(C=Nc3ccc(NC(C)=O)cc3)c(=O)[nH]c2=O)cc1`, for which the inhibition is -7.1% (inactive).

With `CCCCCCNC(=O)N[C@@H](Cc1ccc(O)cc1)C(=O)NCCC[C@H]1CN2C(=NC[C@H]2C)N1CC1CCC1`, the inhibition is 2.9% (inactive).

For the molecule `Cc1ccsc1C(=O)C1CCCN(Cc2cnc(N3CCCC3)s2)C1` (configuration not stated), the inhibition is 11.2% (inactive).

Take `CC1CCN(S(=O)(=O)c2ccc(NN=C(C#N)C#N)cc2)CC1`: the inhibition was -29.8% (inactive).

With `Cc1ccc(CN2CCCC(C(=O)c3sccc3C)C2)o1` (configuration not stated), the inhibition is -19.5% (inactive).

Take `CC(=O)[C@@]1(O)CC[C@H]2[C@@H]3CC=C4C[C@@H](O)CC[C@]4(C)[C@H]3CC[C@@]21C`: the inhibition is -24.8% (inactive).

In the case of `c1ccc(-c2cc(-c3ccccc3)[n+](-c3ccccc3)c(-c3ccccc3)c2)cc1`, the inhibition was 65.7% (active).

As to `O=C(Nc1cccc(Cl)c1)c1c(O)c2c(n(Cc3ccccc3)c1=O)CCCC2`, the inhibition was -38.5% (inactive).

Consider `N#CC(C#N)=NNc1ccc(-n2ccc(C(F)(F)F)n2)cc1`, for which the inhibition was 36.7% (active).

As for `CC1CCCCN1Cc1c[nH]c2ccccc12` (configuration not stated), the inhibition is -3.8% (inactive).

As to `Cc1ccsc1C(=O)C1CCCN(Cc2sc(N(C)C)nc2Cl)C1` (configuration not stated), the inhibition was 60.9% (active).
